# System: SRPK2
# Details: concentration: 1 μM, replicates: in singlicate; n = 1
# 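Further: KINOMEscan kinase panel screen.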
row,SMILES,%Inh
1,CN(c1ccc(NC(=O)Nc2cc(C(F)(F)F)ccc2F)cc1)c1ccnc(Nc2ccc(S(N)(=O)=O)cc2)n1 [GW809893],0%
2,Nc1ncnc2c1nc(-c1ccccc1)n2-c1ccccc1 [SKF-97293],5%
3,CN1CCN(CCCNc2nccc(-c3c(-c4ccc(F)cc4)nn4cc(C(F)(F)F)ccc34)n2)CC1 [GW621581],0%
4,O=C(Nc1cccc(-c2nn3ccccc3c2-c2ccnc(Nc3cccc(C(F)(F)F)c3)n2)c1)c1c(F)cccc1F [GSK292658],0%
5,COc1cc(Nc2nccc(N3CCC(NC(=O)Nc4cccc(C(C)=O)c4)C3)n2)cc(OC)c1OC (stereo not shown) [GSK1379753],0%
6,Cl.Cl.NCC(C(=O)Nc1cc(Br)c(-c2ccnc3[nH]ccc23)s1)c1ccccc1 (stereo not shown) [GSK1269851],59%
7,COc1ccc(Nc2nccc(NCCNC(=O)c3cc4ccccc4s3)n2)cc1 [GSK1379896],0%
8,Cc1ccc(F)c(C(=O)Nc2cccc(-c3nn4ccccc4c3-c3ccnc(Nc4cccc(F)c4)n3)c2)c1F [GSK361061],0%
9,Cl.Cl.NCC(NC(=O)c1cc(-c2ccccc2)c(-c2ccnc3[nH]ccc23)s1)c1ccccc1 (stereo not shown) [GSK1321561],0%
10,Cc1cccc(Nc2nc(N[C@H]3CCNC3)ncc2C(N)=O)c1.Cl [GSK2197149],0%
11,COc1cccc(C2=C(Nc3ccc(Cl)c(C(=O)O)c3)C(=O)NC2=O)c1 [SB-390769],0%
12,O=C(Nc1cccc(-c2nn3ccccc3c2-c2ccnc(Nc3cccc(F)c3)n2)c1)c1c(F)ccc(F)c1Cl [GSK357952],0%
13,COc1cccc(NC(=O)NC2CCN(c3ccnc(Nc4cc(OC)c(OC)c(OC)c4)n3)C2)c1 (stereo not shown) [GSK1379763],0%
14,O=c1[nH]cc(-c2ccc(N3CCOCC3)cc2)c2sc(-c3cn[nH]c3)cc12 [GSK2276055],0%
15,CC(C)(C)c1ccc2nccc(Nc3cccc(O)c3)c2c1 [GW856795],9%
16,COc1ccc(Nc2nccc(N3CCC(NC(=O)Nc4cccc(OC)c4)C3)n2)cc1 (stereo not shown) [GSK1379742],0%

row,SMILES,%Inh
1,CCS(=O)(=O)c1ccc(OC)c(Nc2nccc(-c3c(-c4cccc(NC(=O)c5c(F)cccc5F)c4)nn4ncccc34)n2)c1 [GSK326180],0%
2,CC(C)c1nc(-c2cccc(NS(=O)(=O)c3c(F)cccc3F)c2F)c(-c2ccnc(Nc3ccc(N4CCOCC4)nc3)n2)s1 [GSK2008607],0%
3,Fc1ccc(-c2ncn(C3CCNCC3)c2-c2ccnc(Oc3ccc(-c4ccccc4)cc3)n2)cc1 [SB-245391],0%
4,O=C(Nc1n[nH]c2cc(-c3ccoc3)ccc12)C1CC1 [SB-738481],0%
5,Nc1ncc(-c2cccnc2)c2scc(-c3ccc4c(c3)CCN4C(=O)Cc3ccccc3)c12 [GSK683281],0%
6,Nc1ncc(-c2ccc3nccc(-c4ccncc4)c3c2)cc1S(=O)(=O)N1CCOCC1 [GSK1627798],0%
7,C[C@@H]1CC[C@@H](C(=O)Nc2ccccc2)CN1c1cc(-c2ccc3c(N)n[nH]c3c2)nc(N)n1 [GSK2286062],33%
8,Cn1cc(-c2ccc3c(c2)CCN3C(=O)Cc2cccc(F)c2)c2c(N)ncnc21 [GSK2603358],0%
9,Cc1ccc(C(=O)N2CC[C@@H](O)C2)cc1-n1c(C)cc(OCc2ccc(F)cc2F)c(Br)c1=O,0%
10,CN1CCN(Cc2cccc(-c3ccc4c(Nc5ccc(Oc6ccccc6)cc5)ccnc4c3)c2)CC1 [GW578342],20%
11,CN(C)S(=O)(=O)c1cc(-c2ccc3nccc(-c4cccc(S(N)(=O)=O)c4)c3c2)cnc1N [GSK1669921],0%
12,COc1cc(Nc2nccc(-c3c(-c4cccc(NC(=O)c5c(F)cccc5F)c4)nn4ncccc34)n2)cc(OC)c1OC [GSK327238],0%
13,COCCOCCOc1cc2ncc3c4ccc(C#N)cc4[nH]c3c2cc1OC,24%
14,Cc1ccc(C(=O)Nc2ccc(Nc3ccnc4cc(-c5nccs5)ccc34)cc2O)cc1.Cl [GW494702],31%
15,CC(=O)N1CCN(c2ccc(Nc3nccc(-c4sc(C(C)C)nc4-c4cccc(NS(=O)(=O)c5cccc(Cl)c5)c4)n3)cn2)CC1 [GSK1660437],0%
